Test results reported in PubChem BioAssay (Tox21).
Where “and” joins values, the source holds several entries; their conditions need not be identical. Identical values can stand only once. Records with an inconclusive call do not appear. A call without a number means that no potency is given here. A structure can be active in one record and inactive in another. Calls of active or inactive are those of the source. Unless noted, calls come from the whole dose curve; as a rule, active = well fitted curve in the direction sought with a large enough effect in the repeat runs; inconclusive = weak or mixed curves; inactive = no such curve, though single readings can be large; an effect the other way counts as inactive or inconclusive.

What was measured:
[1] = qHTS assay to identify small molecule agonists of the RXR signaling pathway - cell viability counter screen (AID 1159529); note: nearly all actives have a fitted effect of over 50% in size; note: potency is the fitted concentration of half-maximal effect
Method in brief: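 RXR-alpha-UAS-bla HEK 293T cells in medium with 2% charcoal-stripped FBS were pre-incubated 5 hr, then compound-treated 16 hr at 37 C. Viability was read by CellTiter-Glo luminescence in the same wells as the beta-lactamase assay, with tetraoctyl ammonium bromide as positive control.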

[2] = qHTS assay to identify small molecule antagonists of the retinoid acid receptor (RAR) signaling pathway - cell viability counter screen (AID 1159551); note: nearly all actives have a fitted effect of over 35% in size
Method in brief: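 Measured by luminescent ATP detection, viability reflects C3RL4 cells treated 6 h at 37 C with test chemicals in the presence of 1 uM (final) retinol.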

[3] = qHTS assay to identify small molecule antagonists of the retinoic acid receptor (RAR) signaling pathway (AID 1159552; note: nearly all actives have a fitted effect of over 50% in size)
Method in brief: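 Retinol signaling pathway inhibitors screened in C3RL4 RARE-luciferase reporter cells seeded overnight at 37 C, then compounds added with 1 uM (final) retinol as pathway substrate. After 6 hr at 37 C, luciferase luminescence read after 30 min at room temperature.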

[4] = qHTS assay to identify small molecule agonists of the retinoic acid receptor (RAR) signaling pathway (AID 1159553)
Method in brief: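 6 hr compound exposure (DMSO vehicle) of overnight-plated C3RL4 RARE-luc cells at 37 C; luminescence quantified after 30 min RT with luciferase reagent.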

[5] = target: Luciferin 4-monooxygenase (Photinus pyralis) (UniProt P08659); experiment: qHTS assay to identify small molecule inhibitors of firefly luciferase (AID 1224835); note: series mostly up to about 120 µM; nearly all actives have a fitted effect of over 25% in size
Sequence of Luciferin 4-monooxygenase (Photinus pyralis) (P08659 whole entry, looked up): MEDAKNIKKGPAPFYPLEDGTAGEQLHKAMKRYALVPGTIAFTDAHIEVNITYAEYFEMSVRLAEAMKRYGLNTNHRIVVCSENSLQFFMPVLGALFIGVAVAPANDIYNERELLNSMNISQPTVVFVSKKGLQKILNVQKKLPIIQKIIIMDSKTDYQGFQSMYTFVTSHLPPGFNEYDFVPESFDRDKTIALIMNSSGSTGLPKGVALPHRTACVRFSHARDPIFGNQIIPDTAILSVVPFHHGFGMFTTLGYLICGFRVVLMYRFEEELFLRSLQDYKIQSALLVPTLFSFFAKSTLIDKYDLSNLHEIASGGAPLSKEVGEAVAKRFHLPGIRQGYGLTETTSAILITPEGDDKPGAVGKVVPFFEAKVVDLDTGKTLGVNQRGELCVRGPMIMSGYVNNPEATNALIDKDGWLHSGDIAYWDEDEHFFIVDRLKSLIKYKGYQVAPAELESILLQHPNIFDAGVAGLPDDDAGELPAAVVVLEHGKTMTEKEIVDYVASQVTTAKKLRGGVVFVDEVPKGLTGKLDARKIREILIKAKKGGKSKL
Method in brief: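 Quantitative HTS format; KM concentrations of both substrates. Purified P. pyralis FLuc activity quantified from luminescence images.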

[6] = qHTS assay to identify small molecule agonists of the constitutive androstane receptor (CAR) signaling pathway - cell viability counter screen (AID 1224836); note: series mostly up to about 92 µM; nearly all actives have a fitted effect of over 45% in size
Method in brief: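 HepG2 cells stably carrying hCAR and a CYP2B6-2.2kb reporter; 15-concentration compounds plus PK11195 (final 0.75 uM), 23 hr at 37 C/5% CO2. Viability read by CellTiter-Fluor fluorescence.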

[7] = qHTS assay to identify small molecule antagonists of the constitutive androstane receptor (CAR) signaling pathway - cell viability counter screen (AID 1224837); note: series mostly up to about 92 µM; nearly all actives have a fitted effect of over 45% in size
Method in brief: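 To flag cytotoxic false antagonists, HepG2 hCAR/CYP2B6-2.2kb cells were treated 23 hr with 15-concentration compound series and 50 nM CITCO at 37 C/5% CO2; CellTiter-Fluor fluorescence was the measured end point.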

[8] = qHTS assay to identify small molecule antagonists of the estrogen related receptor signaling pathway with the pleiotropic PPARgamma coactivator (PGC) from Tox21 10K library - cell viability counter screen (AID 1224840; active = well fitted cell-killing curve with a large enough effect in the repeat runs, not every such curve was filed as active; note: nearly all actives have a fitted effect of over 40% in size)
Method in brief: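 Seeded PGC/ERR cells (2,000/well, 6 h, 37 C/5% CO2) get compound by pin tool; 17.5 h incubation at 37 C; CellTiter-Fluor added, 30 min, fluorescence measured.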

[9] = qHTS assay to identify small molecule antagonists of the estrogen related receptor signaling pathway with the pleiotropic PPARgamma coactivator (PGC) from Tox21 10K library (AID 1224841; call rule not given here; note: series mostly up to about 92 µM; actives are mostly falling curves and most rising ones were filed inactive; nearly all actives have a fitted effect of over 50% in size)
Method in brief: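 Test chemicals dissolved in DMSO were applied to pre-incubated (6 h) PGC/ERR cells at 2,000 cells/well for an 18 h, 37 C treatment; reporter luminescence was then read using One-Glo.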

[10] = qHTS assay to identify small molecule agonists of the estrogen related receptor signaling pathway with the pleiotropic PPARgamma coactivator (PGC) from Tox21 10K library (AID 1224842); note: nearly all actives have a fitted effect of over 15% in size; note: potency is the fitted concentration of half-maximal effect
Method in brief: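 PGC/ERR reporter cells (NTP line) were seeded 2,000 per well, rested 6 h at 37 C/5% CO2, then pin-dosed with compounds in DMSO for 18 h at 37 C; luciferase read by One-Glo luminescence after 30 min at room temperature.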

[11] = target: Thyrotropin receptor (Homo sapiens) (UniProt P16473); experiment: qHTS assay to identify small molecule agonists of the thyroid stimulating hormone receptor (TSHR) signaling pathway (AID 1224843; calls by dose curve; note: nearly all actives have a fitted effect of over 45% in size; note: potency is the fitted concentration of half-maximal effect)
Sequence of Thyrotropin receptor (Homo sapiens) (P16473 whole entry, looked up): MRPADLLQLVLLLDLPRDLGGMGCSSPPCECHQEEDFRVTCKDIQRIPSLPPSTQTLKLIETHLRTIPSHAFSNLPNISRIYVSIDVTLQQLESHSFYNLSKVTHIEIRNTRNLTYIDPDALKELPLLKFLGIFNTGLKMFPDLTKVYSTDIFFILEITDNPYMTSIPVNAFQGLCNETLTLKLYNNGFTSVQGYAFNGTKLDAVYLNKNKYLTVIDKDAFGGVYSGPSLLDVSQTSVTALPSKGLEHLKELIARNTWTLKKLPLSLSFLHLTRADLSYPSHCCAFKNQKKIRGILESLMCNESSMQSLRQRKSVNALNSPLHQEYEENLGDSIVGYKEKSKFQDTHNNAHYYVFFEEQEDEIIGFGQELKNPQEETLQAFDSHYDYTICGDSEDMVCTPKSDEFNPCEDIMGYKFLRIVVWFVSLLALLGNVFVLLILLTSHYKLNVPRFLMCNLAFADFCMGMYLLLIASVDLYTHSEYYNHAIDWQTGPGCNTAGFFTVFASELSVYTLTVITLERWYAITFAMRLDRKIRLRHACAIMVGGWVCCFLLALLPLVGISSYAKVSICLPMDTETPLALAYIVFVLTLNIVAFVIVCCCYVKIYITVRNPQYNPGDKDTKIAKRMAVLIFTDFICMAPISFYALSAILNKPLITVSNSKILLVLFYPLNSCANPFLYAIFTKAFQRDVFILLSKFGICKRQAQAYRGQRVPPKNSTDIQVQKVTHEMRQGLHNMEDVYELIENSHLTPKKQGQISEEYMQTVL
Method in brief: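 Using 15 concentrations per compound in triplicate, cAMP production was monitored in TSHR-HEK293 cells after 30 min compound incubation at RT; HTRF reagents followed, with fluorescence intensity recorded after 1 h.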

[12] = qHTS assay to identify small molecule antagonists of the estrogen related receptor (ERR) signaling pathway - cell viability counter screen (AID 1224818); note: series mostly up to about 46 µM
Method in brief: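 Compounds dissolved in DMSO were applied to ERR cells seeded at 2,000 per well 6 h earlier. Cell viability followed 17.5 h later via 30-min CellTiter-Fluor fluorescence.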

[13] = qHTS assay to identify small molecule antagonists of the estrogen related receptor (ERR) signaling pathway (AID 1224819;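 note: luminescence from an ERR-driven luciferase reporter measured with One-Glo reagent; series mostly up to about 46 µM; nearly all actives have a fitted effect of over 50% in size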)
Method in brief: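 Compounds dissolved in DMSO were pin-transferred onto ERR cells that had been plated 6 h earlier, and cells were then incubated 18 h at 37 C; signal was luciferase luminescence via One-Glo.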

[14] = test system: estrogen-related receptor alpha (ERRalpha) with PGC-1alpha coactivator, human; experiment: qHTS assay to identify small molecule antagonists of the estrogen related receptor signaling pathway with the pleiotropic PPARgamma coactivator (PGC) (AID 1224821; calls by dose curve)
Method in brief: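 PGC/ERR reporter cells; 6 h pre-incubation 37 C/5% CO2; pin-tool compound in DMSO, 18 h 37 C; One-Glo added, 30 min RT; luminescence read. qHTS antagonist mode.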

[15] = qHTS assay to identify small molecule antagonists of the estrogen related receptor signaling pathway with the pleiotropic PPARgamma coactivator (PGC) cell viability counter screen (AID 1224822; note: series mostly up to about 46 µM)
Method in brief: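 Counter screen for cell viability: PGC/ERR cells, 6 h pre-incubation after plating, 17.5 h compound exposure at 37 C, fluorescence from CellTiter-Fluor after 30 min.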

[16] = qHTS assay to identify small molecule agonists of the estrogen related receptor signaling pathway with the pleiotropic PPARgamma coactivator (PGC) (AID 1224823)
Method in brief: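 Luminescence readout (One-Glo, 30 min RT) from PGC/ERR cell line treated 18 h at 37 C with pin-tool-delivered DMSO compound solutions; cells plated 6 h before dosing. Quantitative HTS format.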

[17] = target: Nuclear receptor subfamily 1 group I member 3 (Homo sapiens) (UniProt Q14994); experiment: qHTS assay to identify small molecule agonists of the constitutive androstane receptor (CAR) signaling pathway (AID 1224839); note: nearly all actives have a fitted effect of over 15% in size; note: potency is the fitted concentration of half-maximal effect
Sequence of Nuclear receptor subfamily 1 group I member 3 (Homo sapiens) (Q14994 whole entry, looked up): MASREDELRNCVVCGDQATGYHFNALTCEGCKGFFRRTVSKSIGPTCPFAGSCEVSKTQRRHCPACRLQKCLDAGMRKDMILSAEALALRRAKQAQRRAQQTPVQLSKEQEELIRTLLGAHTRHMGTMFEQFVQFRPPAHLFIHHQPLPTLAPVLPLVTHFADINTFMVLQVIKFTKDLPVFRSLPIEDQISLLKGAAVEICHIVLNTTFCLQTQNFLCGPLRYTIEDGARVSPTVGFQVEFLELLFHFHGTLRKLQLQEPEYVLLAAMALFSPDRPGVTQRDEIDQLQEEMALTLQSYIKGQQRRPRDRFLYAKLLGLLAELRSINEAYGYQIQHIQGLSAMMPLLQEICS
Method in brief: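 HepG2 cells stably co-transfected with hCAR and a CYP2B6-2.2kb luciferase reporter; compounds at 15 concentrations with 0.75 uM PK11195 present. After 24 hr at 37 C, luciferase read by ONE-Glo luminescence.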

[18] = target: Nuclear receptor subfamily 1 group I member 3 (Homo sapiens) (UniProt Q14994); experiment: qHTS assay to identify small molecule antagonists of the constitutive androstane receptor (CAR) signaling pathway (AID 1224838);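 note: HepG2 cells stably expressing hCAR with CYP2B6 luciferase reporter stimulated by CITCO; nearly all actives have a fitted effect of over 40% in size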
Method in brief: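 Human hepatoma HepG2 cells expressing hCAR and a CYP2B6 promoter (2.2 kb) luciferase construct; compound titration (15 points) with 50 nM CITCO final, 24 h at 37 C/5% CO2; luminescence via ONE-Glo after 30 min at room temperature.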

[19] = qHTS assay to identify small molecule antagonists of the estrogen related receptor (ERR) signaling pathway from Tox21 library - cell viability counter screen (AID 1224834); note: nearly all actives have a fitted effect of over 30% in size
Method in brief: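 Seeded ERR cells were rested 6 h at 37 C/5% CO2 before compounds, positive and negative controls or DMSO were added. Incubation continued for 17.5 h, and viability was then quantified by CellTiter-Fluor fluorescence.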

Compound: CCCCC1(COC(=O)CCC(=O)O)C(=O)N(c2ccccc2)N(c2ccccc2)C1=O
- Potency [1]: inactive
- Potency [2]: inactive
- Potency [3]: inactive
- Potency [4]: inactive
- Potency [5]: inactive
- Potency [6]: inactive
- Potency [7]: inactive
- Potency [8]: inactive
- Potency [9]: inactive
- Potency [10]: inactive
- Potency [11]: inactive

Compound: O=C1NS(=O)(=O)c2ccccc21
- Potency [1]: inactive
- Potency [2]: inactive
- Potency [4]: inactive
- Potency [6]: inactive
- Potency [7]: inactive
- Potency [8]: inactive
- Potency [11]: inactive

Compound: CC(C)NCC(O)c1ccc(O)c(O)c1 (stereo not drawn)
- Potency [1]: inactive
- Potency [2]: inactive
- outcome [12]: inactive
- Potency [13]: inactive
- outcome [14]: inactive
- Potency [15]: inactive
- outcome [16]: inactive
- Potency [6]: inactive
- Potency [7]: inactive
- Potency [8]: inactive
- Potency [9]: inactive
- Potency [10]: 5.4 nM (active) and 8.6 nM (active) and inactive
- Potency [11]: 7.6 nM (active) and 4.9 nM (active) and 11.9 nM (active)

Compound: CCN(Cc1c(F)cccc1Cl)c1c([N+](=O)[O-])cc(C(F)(F)F)cc1[N+](=O)[O-]
- Potency [1]: 9.77 µM (active)
- Potency [2]: inactive
- Potency [4]: inactive
- Potency [5]: inactive
- Potency [6]: inactive
- Potency [7]: inactive
- Potency [17]: 7.7 µM (active)
- Potency [8]: inactive
- Potency [10]: inactive

Compound: Oc1ccccc1
- Potency [1]: inactive
- Potency [2]: inactive
- Potency [3]: inactive
- Potency [4]: inactive
- Potency [6]: inactive
- Potency [7]: inactive
- Potency [17]: inactive
- Potency [8]: inactive
- Potency [11]: inactive

Compound: C=C1CC[C@H](O)C/C1=C\C=C1/CCC[C@]2(C)[C@@H]([C@H](C)CCCC(C)C)CC[C@@H]12
- Potency [1]: 24.3 µM (active)
- Potency [2]: inactive
- Potency [3]: inactive
- Potency [6]: inactive
- Potency [18]: inactive
- Potency [17]: inactive
- Potency [11]: 19.2 µM (active)

Compound: NC(=O)c1cccnc1
- Potency [1]: inactive
- Potency [2]: inactive
- Potency [19]: inactive
- Potency [5]: inactive
- Potency [6]: inactive
- Potency [7]: inactive
- Potency [17]: inactive
- Potency [8]: inactive
- Potency [11]: inactive

Compound: CC12CCC(CC1)C(C)(C)O2
- Potency [1]: inactive
- Potency [2]: inactive
- Potency [3]: inactive
- Potency [4]: inactive
- Potency [5]: inactive
- Potency [6]: inactive
- Potency [7]: inactive
- Potency [8]: inactive
- Potency [11]: inactive

Compound: Cc1cccc(C)c1
- Potency [1]: inactive
- Potency [2]: inactive
- Potency [5]: inactive
- Potency [6]: inactive
- Potency [7]: inactive
- Potency [17]: inactive
- Potency [8]: inactive
- Potency [9]: inactive
- Potency [10]: inactive
- Potency [11]: inactive

Compound: NS(=O)(=O)O
- Potency [1]: inactive
- Potency [2]: inactive
- Potency [5]: inactive
- Potency [6]: inactive
- Potency [7]: inactive
- Potency [8]: inactive

Compound: F[B-](F)(F)F
- Potency [1]: inactive
- Potency [2]: inactive
- Potency [19]: inactive
- Potency [5]: inactive
- Potency [6]: inactive
- Potency [7]: inactive
- Potency [8]: inactive
- Potency [11]: inactive
